Source: PubChem BioAssay (several laboratories)
HSV replic up: HSV replication enhancement. HSV replication augmentation in cells, fold increase. 220,000 compounds, 0.005% hits. AID 1956. maximum fold increase; in the data active = maximum fold increase above about 1.5; inconclusive = no clear call, values can overlap the other calls; tested in PC3 cells
HMGR II inh: inhibitors of class II HMG-CoA reductase from Enterococcus faecalis; purified E. faecalis HMGR, NADPH absorbance 340 nm kinetic; inhibition, % at 10 µM; 190,000 compounds, 0.41% hits; AID 1066;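 active = inhibition above a set limit, the median over all tested compounds plus 3 SD, cut at about 9.5% in these data; inconclusive = no clear call, values can overlap the other calls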;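 also: enzyme runs in reverse so mevalonate oxidation gives rising NADPH absorbance; 0% = complete reaction with DMSO and 100% = background rate lacking mevalonate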
ROMK mod: modulates human ROMK potassium channel activity. Tet-inducible ROMK, thallium flux fluorescence; actives lie on both sides. B-score at 10 µM. 130,000 compounds, 2% hits. AID 1918;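 active = signal ratio slope over the read window, or its plate-corrected B-score, at least 3 SD from the plate mean, either direction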;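 also: B-score of the F/F0 ratio slope over 7 to 12 s after thallium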
Target sequence (P48048 whole entry, looked up): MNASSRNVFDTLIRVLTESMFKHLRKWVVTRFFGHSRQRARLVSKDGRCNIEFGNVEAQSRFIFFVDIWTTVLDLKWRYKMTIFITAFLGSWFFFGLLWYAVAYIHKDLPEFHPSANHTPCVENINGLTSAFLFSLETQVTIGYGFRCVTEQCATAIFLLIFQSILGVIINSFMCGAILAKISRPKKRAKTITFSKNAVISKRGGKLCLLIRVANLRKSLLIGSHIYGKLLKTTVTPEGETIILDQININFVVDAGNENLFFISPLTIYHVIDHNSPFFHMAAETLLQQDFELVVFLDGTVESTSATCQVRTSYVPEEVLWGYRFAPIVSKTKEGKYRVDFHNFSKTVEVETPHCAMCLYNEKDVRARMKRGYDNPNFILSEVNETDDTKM
Arbovirus anti: antivirals against arbovirus infection; arbovirus infection cell-based antiviral screen; inhibition, % at 10 µM; 200,000 compounds, 0.37% hits; in the data active = inhibition above about 30%
Calpain2 inh: calpain II (pig) inhibition; inhibition, % at 16 µM; 220,000 compounds, 0.37% hits; purified calpain II, fluorogenic peptide substrate, 30 min; AID 1236;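 active = inhibition above about 50%, limit read from the data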
ROMK retest: human ROMK channel modulation, retest confirmation | shares compounds with ROMK mod | ROMK thallium flux, fluorescence ratio; active compounds read low | normalized thallium flux (F/F0 slope) at 10 µM | 3,000 compounds, 54% hits | AID 1917;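 active = Flux at 10 µM at least 3 SD below or above vehicle control mean in one or both replicates; inconclusive = no clear call, values can overlap the other calls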
Starred values were filed as active, the others as inactive; i = inactive; ? = inconclusive; · = not tested or not shown. This is a sample that favours compounds with a hit; in the whole collection about 2.1% have one here.

SMILES	HSV replic up	HMGR II inh	ROMK mod	Arbovirus anti	Calpain2 inh	ROMK retest
O=C(NCCc1csc(-c2ccccc2)n1)c1ccc(Br)o1	i	-11	·	0	-5	·
CCOC(=O)/C=C/C(=O)Nc1ccccc1C(=O)NC1CCCCC1	·	2	-0.0045	-3	-6	·
COc1ccc(N2CCN(S(=O)(=O)c3cc(C)ccc3OC)CC2)cc1	i	-3	-0.2	4	12	·
CCC1=C[C@H]2CN(C1)Cc1c([nH]c3ccccc13)[C@@](C(=O)OC)(c1cc3c(cc1OC)N(C)[C@H]1[C@@](O)(C(=O)OC)[C@H](OC(C)=O)[C@]4(CC)C=CCN5CC[C@]31[C@@H]54)C2	i	·	·	·	·	·
COC(=O)c1ccccc1NC(=O)Cn1nc2n(C)c3ccccc3n2c(=O)c1=O	i	-1	·	-11	-24	·
Cc1cc(-c2ccc(Cl)cc2Cl)c(C#N)c(=O)[nH]1	i	·	-0.79	·	-9	·
c1ccc(SCCOCCN2CCc3ccccc3C2)cc1	i	0	-1.1	-4	2	·
O=C(C1CCCN(S(=O)(=O)c2ccc(Cl)cc2)C1)N(Cc1cccs1)C1CC1 (configuration not stated)	i	-4	-4*	7	22	0.058*
CN(C1CCCCC1)S(=O)(=O)c1ccc(S(=O)(=O)N(CC(=O)Nc2ccccc2)C2CC2)cc1	i	·	·	·	19	·
COC(=O)CSC1=C(C#N)C(c2ccc(F)cc2)CC(=O)N1 (configuration not stated)	i	-10	·	9	-14	·
O=C(CC1C(=O)NCCN1Cc1cccc(Oc2ccccc2)c1)NCCCn1cccn1 (configuration not stated)	i	-3	-0.53	-5	31	·
Cc1sc2ncn3c(C)nnc3c2c1C	i	1	·	3	-3	0.081
COc1ccc(/C=C/C(=O)N[C@H](C(=O)O)C(C)C)cc1	i	0	0.015	3	4	·
Cc1cc(Cl)ccc1OCc1cn2cccnc2n1	i	-8	4.1*	6	-15	?
CC(NC(=O)CNC(=O)C(Cc1ccccc1)NC(=O)OCc1ccccc1)C(N)=O (configuration not stated)	i	-1	-0.082	0	10	·
O=C(NC(=S)NCc1cccnc1)c1cc2ccccc2o1	i	-2	-0.71	1	8	·
CCOc1ccccc1N1CCN(C(=O)Nc2cccc(Cl)c2)CC1	i	1	-3.1*	3	4	0.073
COc1ccccc1N1N=C(C(=O)c2ccccc2)C2C(=O)N(c3ccc(Br)cc3)C(=O)C21 (configuration not stated)	i	·	·	·	-43	0.065*
COc1ccc(/C=N/NC(=O)c2cccc(OC(F)(F)C(F)F)c2)cc1O	i	0	1.8*	-6	-6	0.089
Cc1ccc(N2C(=O)c3ccccc3C2=O)cc1	i	·	0.25	·	0	·
Cc1ccc(S(=O)(=O)NC(=O)NCc2ccc3c(c2)OCO3)cc1	i	-3	1.5	3	-42	0.074
O=C(C1CCN(CC2CC=CCC2)CC1)N(CCc1ccccc1)Cc1ccccc1 (configuration not stated)	i	1	-2.8*	-15	5	0.064*
NC(=O)C(=O)N/N=C/c1cccc(C(F)(F)F)c1	i	-1	-1.3	2	-1	·
O=[N+]([O-])/C(C(=C(Cl)Cl)N1CCN(Cc2ccccc2)CC1)=C1\NCCN1Cc1ccc(Cl)nc1	i	-4	-1.3	-3	-15	·
COc1ccc(NS(=O)(=O)c2ccc(N3CCOCC3)c(NC(=O)c3ccccc3Cl)c2)cc1	i	-2	0.063	-16	14	·
SMILES	HSV replic up	HMGR II inh	ROMK mod	Arbovirus anti	Calpain2 inh	ROMK retest
Cc1ccccc1-c1nc2sc3c(c2c(=O)o1)CCC3	i	-5	0.37	9	-13	·
O=C1/C(=C/c2ccc(N3CCOCC3)o2)SC(=Nc2ccccc2)N1CCc1c[nH]c2ccccc12	·	4	·	-40	-119	0.059*
CCn1c(Oc2ccc(F)cc2)nc2c1c(=O)n(C)c(=O)n2C	i	-4	-0.66	25	-6	·
Cc1cc(C)nc(/N=C(\N)Nc2ccccc2-c2ccccc2)n1	i	-6	-4.8*	-3	1	0.053*
COc1ccc(OC)c(C2CC(c3c(-c4ccccc4)c4cc(Cl)ccc4[nH]c3=O)=NN2S(C)(=O)=O)c1 (configuration not stated)	·	-2	·	-1	-18	?
CCOc1cccc(NC(=O)/C(C#N)=C\c2cccnc2)c1	i	-4	-3.3*	0	0	0.047*
COc1ccc(-c2nc3n(c2C)CCC3)cc1	i	·	·	·	-18	·
COc1ccc(S(=O)(=O)N2CCCCCC2)cc1C(=O)OC(C)C(N)=O (configuration not stated)	i	·	·	·	0	·
CN(C(=S)Nc1ccc(F)cc1)C1(c2ccccc2Cl)CCCCC1=O (configuration not stated)	i	1	·	0	15	0.08
COc1ccc(S(=O)NC2CCCCC2)c(OC)c1C (configuration not stated)	i	1	·	-7	-2	0.075
CCOc1ccc(C2C(C(=O)Nc3cc(C)on3)c3ccccc3C(=O)N2CCN2CCOCC2)cc1 (configuration not stated)	i	-2	-4.1*	-7	-28	0.08
Cc1c(C(=O)O)oc2ccc(S(=O)(=O)NCc3ccc4c(c3)OCO4)cc12	·	-3	·	12	-3	0.075
CCC1=NN2C(=N)/C(=C\c3cccn3-c3cccc(Cl)c3)C(=O)N=C2S1	i	0	1.9	23	-29	·
O=C(O)c1cccc(NC2=C(Cl)C(=O)c3ccccc3C2=O)c1	i	-2	-1.9	-39	26	0.056*
COc1ccc(N=c2ssnc2Cl)cc1	i	16*	·	0	-7	·
CCOC(=O)Cn1cc(/C=C/[N+](=O)[O-])c2ccccc21	i	-2	-3.5*	-2	-30	0.036*
CCN1CCN(CCNC(=O)c2ccc3c(c2)N(Cc2ccc(F)cc2)C(=O)/C(=C/c2ccccc2)S3)CC1	i	-4	-3.1*	-30	-133	0.073
COc1ccc(Oc2ccc(S(=O)(=O)N3CCCCC3)cc2S(=O)(=O)N2CCCCC2)cc1	i	·	-5.7*	36*	-7	0.047*
O=C(Nc1cccc(S(=O)(=O)c2cccc(NC(=O)C3CC3)c2)c1)C1CC1	i	0	-0.8	3	13	0.074
Cc1ccc(-n2ncc(C(=O)Nc3cc(Cl)cc(Cl)c3)c2C2CCNCC2)cc1C	i	1	-6.1*	-29	5	0.048*
Cc1ccccc1N(CC(=O)NC1CCCC1)C(=O)c1csnn1	i	-3	1.3*	-4	4	?
Cc1nc2cc(C(=O)OCC(=O)NC34CC5CC(CC(C5)C3)C4)ccc2n1-c1ccccc1	i	0	-3*	-8	-46	0.065*
